Records with an inconclusive call do not appear. Active and inactive are the calls of the source. Unless noted, calls follow the shape of the full dose curve.
Tests used:
[1] = qHTS for Inhibitors of the Functional Ribonucleoprotein Complex (vRNP) of Lassa (LASV) Arenavirus: LASV Primary Screen - GLuc reporter signal (AID 1347082; calls by dose curve; tested in HEK293 reporter line; also: series mostly up to about 57 µM; nearly all actives have a fitted effect of over 60% in size)
[2] = qHTS for Inhibitors of the Functional Ribonucleoprotein Complex (vRNP) of Lassa (LASV) Arenavirus: Viability assay - alamar blue signal for LASV Primary Screen (AID 1347083; calls by dose curve; tested in HEK293 reporter line; also: nearly all actives have a fitted effect of over 80% in size; also: potency is read from the fitted curve at half-maximal effect)
[3] = qHTS for Inhibitors of the Functional Ribonucleoprotein Complex (vRNP) of Lymphocytic Choriomeningitis Arenaviruses (LCMV): Viability assay - alamar blue signal for LCMV Primary Screen (AID 1347085; calls by dose curve; tested in HEK293 reporter line; also: nearly all actives have a fitted effect of over 80% in size; also: potency is read from the fitted curve at half-maximal effect)
[4] = molecular target: Nucleoprotein (Lymphocytic choriomeningitis virus (strain Armstrong)) (UniProt P09992); assay: qHTS for Inhibitors of the Functional Ribonucleoprotein Complex (vRNP) of Lymphocytic Choriomeningitis Arenaviruses (LCMV): LCMV Primary Screen - GLuc reporter signal (AID 1347086); also: nearly all actives have a fitted effect of over 70% in size; also: potency is read from the fitted curve at half-maximal effect

Measured: Potency

Nucleoprotein (Lymphocytic choriomeningitis virus (strain Armstrong)), sequence (P09992 whole entry, looked up): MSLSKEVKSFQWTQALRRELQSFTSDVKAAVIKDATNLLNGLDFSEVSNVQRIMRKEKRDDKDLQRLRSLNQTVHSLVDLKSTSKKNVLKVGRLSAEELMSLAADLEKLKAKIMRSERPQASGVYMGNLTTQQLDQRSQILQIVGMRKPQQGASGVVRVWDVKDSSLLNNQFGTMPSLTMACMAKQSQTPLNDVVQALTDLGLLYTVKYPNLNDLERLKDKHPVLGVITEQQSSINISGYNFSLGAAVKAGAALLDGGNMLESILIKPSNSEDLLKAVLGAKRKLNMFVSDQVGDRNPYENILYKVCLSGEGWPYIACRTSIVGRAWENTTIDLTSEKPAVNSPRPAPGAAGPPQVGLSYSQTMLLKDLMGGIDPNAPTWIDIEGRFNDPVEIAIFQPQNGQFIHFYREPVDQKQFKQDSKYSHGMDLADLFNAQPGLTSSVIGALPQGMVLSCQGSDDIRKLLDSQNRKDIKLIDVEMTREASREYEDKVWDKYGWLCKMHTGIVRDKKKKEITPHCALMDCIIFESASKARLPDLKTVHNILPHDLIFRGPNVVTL

Cc1nc2n(c(=O)c1CCN1CCC(c3noc4cc(F)ccc34)CC1)CCC[C@H]2O
inactive: [1] | [2] | [3] | [4]

C[C@@H](O)[C@H]1C(=O)N2C(C(=O)O)=C(S[C@@H]3CN[C@H](C(=O)N(C)C)C3)[C@H](C)[C@H]12
inactive: [1] | [2] | [3] | [4]

Cc1nccn1CC1CCc2c(c3ccccc3n2C)C1=O (stereo not drawn)
inactive: [1] | [2] | [3] | [4]

CCc1ccc(CCOc2ccc(CC3SC(=O)NC3=O)cc2)nc1 (stereo not drawn)
inactive: [1] | [2] | [3] | [4]

OCCOCCN1CCN(C(c2ccccc2)c2ccc(Cl)cc2)CC1 (stereo not drawn)
inactive: [1] | [2] | [3] | [4]

Cc1cn[nH]c1
inactive: [1] | [2] | [3] | [4]

O=NN(CCCl)C(=O)NC1CCCCC1
inactive: [1] | [2] | [3] | [4]

CCCCc1nc(Cl)c(CO)n1Cc1ccc(-c2ccccc2-c2nn[nH]n2)cc1
inactive: [1] | [2] | [3] | [4]

COc1ccc(OC)c(C(O)CNC(=O)CN)c1 (stereo not drawn)
inactive: [1] | [2] | [3] | [4]

CN(C)[C@@H]1C(=O)C(C(N)=O)=C(O)[C@@]2(O)C(=O)C3=C(O)c4c(O)ccc(Cl)c4[C@@H](O)[C@H]3C[C@@H]12
inactive: [1] | [2] | [3] | [4]

C[C@H]1O[C@H](O[C@H]2[C@H](O)[C@@H](O)[C@@H](O[C@H]3[C@H](O)[C@@H](O)[C@H](O)O[C@@H]3CO)O[C@@H]2CO)[C@H](O)[C@@H](O)[C@@H]1N[C@H]1C=C(CO)[C@@H](O)[C@H](O)[C@H]1O
inactive: [1] | [2] | [3] | [4]

CN(CCOc1ccc(CC2SC(=O)NC2=O)cc1)c1ccccn1 (stereo not drawn)
inactive: [1] | [2] | [3] | [4]

CC(=O)Oc1ccccc1C(=O)Nc1ncc([N+](=O)[O-])s1
inactive: [1] | [2] | [3] | [4]

CN(C/C=C/C#CC(C)(C)C)Cc1cccc2ccccc12
inactive: [1] | [2] | [3] | [4]

Cc1ncc([N+](=O)[O-])n1CCO
inactive: [1] | [2] | [3] | [4]

CCOC(=O)c1ncn2c1CN(C)C(=O)c1cc(F)ccc1-2
inactive: [1] | [2] | [3] | [4]

C[C@@H]1C[C@H]2[C@@H]3CCC4=CC(=O)C=C[C@]4(C)[C@@]3(F)[C@@H](O)C[C@]2(C)[C@@]1(O)C(=O)CO
inactive: [1] | [2] | [3] | [4]

CC1=NS(=O)(=O)c2cc(Cl)ccc2N1
inactive: [1] | [2] | [3] | [4]

Cc1ccsc1C(=CCCN1CCC[C@@H](C(=O)O)C1)c1sccc1C
inactive: [1] | [2] | [3] | [4]

Cc1oncc1C(=O)Nc1ccc(C(F)(F)F)cc1
inactive: [1] | [2] | [3] | [4]

Fc1ccc([C@@H]2CCNC[C@H]2COc2ccc3c(c2)OCO3)cc1
inactive: [1] | [2] | [3] | [4]

COc1cc(C(=O)NCc2ccc(OCCN(C)C)cc2)cc(OC)c1OC
inactive: [1] | [2] | [3] | [4]

COC(=O)Nc1nc2ccc(C(=O)c3ccccc3)cc2[nH]1
active: [2] 3.43 µM | [3] 6.85 µM | [4] 5.44 µM
inactive: [1]

O=C(OC1C[C@H]2CC[C@@H](C1)[N+]21CCCC1)C(O)(c1ccccc1)c1ccccc1 (stereo partly drawn)
inactive: [1] | [2] | [3] | [4]

C[C@H]1c2cccc(O)c2C(O)=C2C(=O)[C@]3(O)C(O)=C(C(N)=O)C(=O)[C@@H](N(C)C)[C@@H]3[C@@H](O)[C@@H]21
inactive: [1] | [2] | [3] | [4]

CCC(C)n1ncn(-c2ccc(N3CCN(c4ccc(OC[C@H]5CO[C@](Cn6cncn6)(c6ccc(Cl)cc6Cl)O5)cc4)CC3)cc2)c1=O (stereo partly drawn)
inactive: [1] | [2] | [3] | [4]

COc1cc(C(C)=O)ccc1OCCCN1CCC(c2noc3cc(F)ccc23)CC1
inactive: [1] | [2] | [3] | [4]

CCCN(CCC)CCc1cccc2c1CC(=O)N2
inactive: [1] | [2] | [3] | [4]

CC(CN(C)C)CN1c2ccccc2CCc2ccccc21 (stereo not drawn)
inactive: [1] | [2] | [3] | [4]

O=C(O)CCCc1ccccc1
inactive: [1] | [2] | [3] | [4]

C[C@]12CC[C@@H]3c4ccc(O)cc4C[C@@H](CCCCCCCCCS(=O)CCCC(F)(F)C(F)(F)F)[C@H]3[C@@H]1CC[C@@H]2O (stereo partly drawn)
inactive: [1] | [2] | [3] | [4]

CNCCCN1c2ccccc2CCc2ccccc21
inactive: [1] | [2] | [3] | [4]

CC(C)(O)c1ccccc1CC[C@@H](SCC1(CC(=O)O)CC1)c1cccc(/C=C/c2ccc3ccc(Cl)cc3n2)c1
inactive: [1] | [2] | [3] | [4]

CCCN1C[C@H](CSC)C[C@@H]2c3cccc4[nH]cc(c34)C[C@H]21
inactive: [1] | [2] | [3] | [4]

O[C@@H]1CO[C@H]2[C@@H]1OC[C@@H]2O
inactive: [1] | [2] | [3] | [4]

O=C(O)c1ccc(-n2nc(-c3ccccc3O)nc2-c2ccccc2O)cc1
inactive: [1] | [2] | [3] | [4]

CC(=O)OCC(CCn1cnc2cnc(N)nc21)COC(C)=O
inactive: [1] | [2] | [3] | [4]

O=C1NC(c2ccccc2)(c2ccccc2)C(=O)N1COP(=O)(O)O
inactive: [1] | [2] | [3] | [4]

CC[C@@]1(c2ccccc2)NC(=O)N(C)C1=O
inactive: [1] | [2] | [3] | [4]

CN1C(CCl)Nc2cc(Cl)c(S(N)(=O)=O)cc2S1(=O)=O (stereo not drawn)
inactive: [1] | [2] | [3] | [4]

CCCCS(=O)(=O)N[C@@H](Cc1ccc(OCCCCC2CCNCC2)cc1)C(=O)O
inactive: [1] | [2] | [3] | [4]

Cn1cnc2c(F)c(Nc3ccc(Br)cc3Cl)c(C(=O)NOCCO)cc21
inactive: [1] | [2] | [3] | [4]

Cc1nc2n(c(=O)c1CCN1CCC(c3noc4cc(F)ccc34)CC1)CCCC2
inactive: [1] | [2] | [3] | [4]

CCc1nc(N)nc(N)c1-c1ccc(Cl)cc1
active: [2] 38.5 µM | [3] 7.69 µM
inactive: [1] | [4]

CCN(CC)CCOC(=O)C1(C2CCCCC2)CCCCC1
inactive: [1] | [2] | [3] | [4]

COc1ccc2nc(S(=O)Cc3ncc(C)c(OC)c3C)[nH]c2c1 (stereo not drawn)
inactive: [1] | [2] | [3] | [4]

CO[C@H]1C=CO[C@@]2(C)Oc3c(C)c(O)c4c(O)c(c(/C=N/N5CCN(C)CC5)c(O)c4c3C2=O)NC(=O)/C(C)=C\C=C[C@H](C)[C@H](O)[C@@H](C)[C@@H](O)[C@@H](C)[C@H](OC(C)=O)[C@@H]1C
inactive: [1] | [2] | [3] | [4]

NC(=O)N1c2ccccc2CC(=O)c2ccccc21
inactive: [1] | [2] | [3] | [4]

Cc1onc(-c2c(Cl)cccc2Cl)c1C(=O)N[C@@H]1C(=O)N2[C@@H]1SC(C)(C)[C@@H]2C(=O)O
inactive: [1] | [2] | [3] | [4]

CC(=O)SC[C@@H](C)C(=O)N1CCC[C@H]1C(=O)N[C@@H](Cc1ccccc1)C(=O)O
inactive: [1] | [2] | [3] | [4]

CC(C)(C(=O)O)c1ccc(C(O)CCCN2CCC(C(O)(c3ccccc3)c3ccccc3)CC2)cc1 (stereo not drawn)
inactive: [1] | [2] | [3] | [4]

Cc1ccc(C(=O)c2cc(O)c(O)c([N+](=O)[O-])c2)cc1
inactive: [1] | [2] | [3] | [4]
